Assay results taken from PubChem BioAssay (NCI).
Compounds without any hit were thinned out: in the full panel of roughly 83,000, 20% have a hit.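 Note: values are percent growth. 100 is the growth of untreated cells, values between 100 and 0 indicate rising inhibition; between -100 and 0 indicates cell death.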 A number with no mark means an inactive call. Calls of active or inactive are those of the source. Rule for the calls: active = growth percent below 10; inactive = the rest.

Columns and labels:
Test in all cases: NCI-60 one-dose screen, 48 h (100 = growth as untreated, 0 = no growth, -100 = all killed)
Settings in all cases: 10 µM
[1] = system: NCI-H23 lung
[2] = system: NCI-H226 lung
[3] = system: NCI-H322M lung
[4] = system: HOP-62 NSCLC
[5] = system: NCI-H460 lung
[6] = system: HOP-92 NSCLC
[7] = system: NCI-H522 lung
[8] = system: A549/ATCC NSCLC
[9] = system: 786-0 renal
[10] = system: COLO 205 colon
[11] = system: DU-145 prostate
[12] = system: K-562 leukemia
[13] = system: MALME-3M melanoma
[14] = system: MDA-MB-231 breast
[15] = system: RXF 393 renal
[16] = system: SF-268 CNS
[17] = system: SF-295 CNS
[18] = system: SF-539 CNS
[19] = system: UACC-257 melanoma
[20] = system: M14 melanoma

CC(=O)Nc1ccc(-c2cn(-c3cccc(C(=O)Nc4cc(C(F)(F)F)cc(C(F)(F)F)c4)c3)nn2)cn1
growth [1]: -68.6% (active)
growth [2]: -68% (active)
growth [3]: -15.6% (active)
growth [4]: -61.1% (active)
growth [5]: -71.6% (active)
growth [6]: -52% (active)
growth [7]: -11.2% (active)
growth [8]: -26.1% (active)
growth [9]: -42.8% (active)
growth [10]: -62.2% (active)
growth [11]: -47.5% (active)
growth [12]: -66.1% (active)
growth [13]: -48.3% (active)
growth [14]: -72.5% (active)
growth [15]: -69.4% (active)
growth [16]: -7.7% (active)
growth [17]: -89.1% (active)
growth [18]: -83.7% (active)
growth [19]: -4.2% (active)
growth [20]: 4.5% (active)

O=C1NC(=NC23CC4CC(CC(C4)C2)C3)N/C1=C\c1ccc2ncsc2c1
growth [1]: -10.3% (active)
growth [2]: -4% (active)
growth [3]: 4.94% (active)
growth [4]: 9.31% (active)
growth [5]: 7.74% (active)
growth [6]: 5.85% (active)
growth [7]: -7.87% (active)
growth [8]: 16.5%
growth [9]: 16.1%
growth [10]: -29.6% (active)
growth [11]: 6.29% (active)
growth [12]: 10.5%
growth [13]: 2.66% (active)
growth [14]: -8.83% (active)
growth [15]: -63.6% (active)
growth [16]: -11.5% (active)
growth [17]: 13%
growth [18]: -23.9% (active)
growth [19]: 26.7%
growth [20]: 42%

C/C(=C\CC/C=C(\C)CC/C=C(\C)CC[C@@H](O)C(C)(C)O)CC/C=C(\C)CC[C@@H](O)C(C)(C)O
growth [1]: 31.8%
growth [2]: 38.8%
growth [3]: 98.1%
growth [4]: 96.6%
growth [5]: 32%
growth [6]: 26%
growth [7]: 21.8%
growth [8]: 26.1%
growth [9]: 47.4%
growth [10]: 41.9%
growth [11]: 63.7%
growth [12]: 10.4%
growth [13]: 44.8%
growth [14]: 61.4%
growth [15]: 16.5%
growth [16]: 57.5%
growth [17]: 9.52% (active)
growth [18]: 43%
growth [19]: 21.1%
growth [20]: 22.7%

O=C(Nc1nc2ccc([N+](=O)[O-])cc2s1)Nc1ccccc1I
growth [1]: -6.9% (active)
growth [2]: -7.84% (active)
growth [3]: -0.431% (active)
growth [4]: 7.62% (active)
growth [5]: 6.36% (active)
growth [6]: -28.1% (active)
growth [7]: -23.7% (active)
growth [8]: 3.05% (active)
growth [9]: 0.486% (active)
growth [10]: -94.2% (active)
growth [11]: 17.9%
growth [12]: 4.53% (active)
growth [13]: -5.11% (active)
growth [14]: 0.0164% (active)
growth [15]: -12.7% (active)
growth [16]: 22%
growth [17]: -25.8% (active)
growth [18]: -0.233% (active)
growth [19]: -17.8% (active)
growth [20]: 2.29% (active)

COC[C@@H](CC(C)C)N=C1NC(=O)/C(=C/c2ccc3ncoc3c2)N1
growth [1]: -14.2% (active)
growth [2]: 0.124% (active)
growth [3]: 20.4%
growth [4]: 14.4%
growth [5]: 6.38% (active)
growth [6]: 15.8%
growth [7]: -16.2% (active)
growth [8]: 13.7%
growth [9]: 22.2%
growth [10]: -16.1% (active)
growth [11]: 22.6%
growth [12]: 14.4%
growth [13]: 32.5%
growth [14]: 12.3%
growth [15]: -8.35% (active)
growth [16]: 22%
growth [17]: 34.4%
growth [18]: -5.08% (active)
growth [19]: 11.5%
growth [20]: 41%

COc1ccc2[nH]c(=O)c(CSc3nccc(-c4ccc(Cl)cc4)n3)cc2c1
growth [1]: 33.9%
growth [2]: -26.1% (active)
growth [3]: 44.9%
growth [4]: 32.9%
growth [5]: 9.38% (active)
growth [6]: 4.58% (active)
growth [7]: -32.2% (active)
growth [8]: 2.57% (active)
growth [9]: -28.6% (active)
growth [10]: 20.5%
growth [11]: 44.8%
growth [12]: 23.2%
growth [13]: 46.4%
growth [14]: 18.4%
growth [15]: -23.7% (active)
growth [16]: 28.8%
growth [17]: -20.3% (active)
growth [18]: -70.3% (active)
growth [19]: 6.77% (active)
growth [20]: 55.2%

COc1ccc2c3nc4cc(C)c(C)cc4nc3n(CCN(C)C)c2c1
growth [1]: 8.28% (active)
growth [2]: 12.1%
growth [3]: 0.682% (active)
growth [4]: 8.8% (active)
growth [5]: -50.6% (active)
growth [6]: 27.1%
growth [7]: -22.4% (active)
growth [8]: -59.8% (active)
growth [9]: -42.7% (active)
growth [10]: 62.5%
growth [11]: -3.48% (active)
growth [12]: 3.09% (active)
growth [13]: -86% (active)
growth [14]: -10% (active)
growth [15]: -25.5% (active)
growth [16]: 27.8%
growth [17]: -59.4% (active)
growth [18]: -88.1% (active)
growth [19]: 10.5%
growth [20]: -73.5% (active)

O=c1oc2ccc(-c3ccc(F)cc3F)cc2c(=O)n1-c1ccc(F)cc1
growth [1]: -27.8% (active)
growth [2]: -6.57% (active)
growth [3]: 1.43% (active)
growth [4]: -20.9% (active)
growth [5]: 2.62% (active)
growth [6]: -23.8% (active)
growth [7]: -7.06% (active)
growth [8]: 17.8%
growth [9]: 8.17% (active)
growth [10]: 83.2%
growth [11]: 14.5%
growth [12]: 5.98% (active)
growth [13]: -21.2% (active)
growth [14]: -5.38% (active)
growth [15]: -10.4% (active)
growth [16]: 2.76% (active)
growth [17]: -19.3% (active)
growth [18]: -3.51% (active)
growth [19]: 15.5%
growth [20]: 18.3%
